For nine molecules, binding signal results are on record in paper PMC8222333, “AsCas12a ultra nuclease facilitates the rapid generation of therapeutic cell medicines”.

Some targets named below: dAsCas12a S542R (Acidaminococcus sp., UniProt U2UMQ6 1-1307, S542R;D908A;E993A;D1235A); d-enCas12a (Acidaminococcus sp., UniProt U2UMQ6 1-1307, E174R;S542R;K548R;D908A;E993A;D1235A); d-enCas12a-Ultra (Acidaminococcus sp., UniProt U2UMQ6 1-1307, E174R;S542R;K548R;M537R;F870L;D908A;E993A;D1235A).
Test in all cases: Spec-seq (native PAGE EMSA with sequencing of bound and unbound); 25 mM Tris-HCl pH 7.4, 150 mM KCl, 5 mM MgCl2, 10% glycerol, 1 mM DTT, 40 ng/uL salmon sperm DNA; 400 nM Cas12a, 480 nM crRNA, 50 nM library, 37 C 1 h; native PAGE at room temperature; high values mean tight binding
Conditions in all cases: protein: recombinant
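Note: relative affinity from the bound to unbound sequence frequency ratio in Spec-seq.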

B1: ACCC (dsDNA)
DNA 1: GCTATCTAGTGCTCAGTACGCACTGACCCAGGAAACTTCTGGCAGGACCAGGTCATGAGATCGGAAGAGCACACGTCTGAACTCCAGTCA
DNA 2: TGACTGGAGTTCAGACGTGTGCTCTTCCGATCTCATGACCTGGTCCTGCCAGAAGTTTCCTGGGTCAGTGCGTACTGAGCACTAGATAGC
RNA: AAUUUCUACUCUUGUAGAUAGGAAACUUCUGGCAGGACC
For the molecule B1, the results for the binding signal with dAsCas12a S542R, with d-enCas12a and with d-enCas12a-Ultra were -5.2 lnKA, -2.44 lnKA and -0.482 lnKA, respectively.

B2: ACGA (dsDNA)
DNA 1: GCTATCTAGTGCTCAGTACGCACTGACGAAGGAAACTTCTGGCAGGACCAGGTCATGAGATCGGAAGAGCACACGTCTGAACTCCAGTCA
DNA 2: TGACTGGAGTTCAGACGTGTGCTCTTCCGATCTCATGACCTGGTCCTGCCAGAAGTTTCCTTCGTCAGTGCGTACTGAGCACTAGATAGC
RNA: AAUUUCUACUCUUGUAGAUAGGAAACUUCUGGCAGGACC
Consider B2, for which the figures for the binding signal with dAsCas12a S542R, with d-enCas12a and in the assay with d-enCas12a-Ultra were -8.68 lnKA, -5.84 lnKA and -3.39 lnKA, respectively.

B3: AGAC (dsDNA)
DNA 1: GCTATCTAGTGCTCAGTACGCACTGAGACAGGAAACTTCTGGCAGGACCAGGTCATGAGATCGGAAGAGCACACGTCTGAACTCCAGTCA
DNA 2: TGACTGGAGTTCAGACGTGTGCTCTTCCGATCTCATGACCTGGTCCTGCCAGAAGTTTCCTGTCTCAGTGCGTACTGAGCACTAGATAGC
RNA: AAUUUCUACUCUUGUAGAUAGGAAACUUCUGGCAGGACC
B3: the binding signal in the assay with dAsCas12a S542R is -8.52 lnKA; with d-enCas12a, -5.69 lnKA; with d-enCas12a-Ultra, -3.24 lnKA.

B4: AGCA (dsDNA)
DNA 1: GCTATCTAGTGCTCAGTACGCACTGAGCAAGGAAACTTCTGGCAGGACCAGGTCATGAGATCGGAAGAGCACACGTCTGAACTCCAGTCA
DNA 2: TGACTGGAGTTCAGACGTGTGCTCTTCCGATCTCATGACCTGGTCCTGCCAGAAGTTTCCTTGCTCAGTGCGTACTGAGCACTAGATAGC
RNA: AAUUUCUACUCUUGUAGAUAGGAAACUUCUGGCAGGACC
On to B4, for which the figures for the binding signal in the assay with dAsCas12a S542R, with d-enCas12a and in the assay with d-enCas12a-Ultra were -8.4 lnKA, -3.23 lnKA and -0.786 lnKA, respectively.

B5: ACCG (dsDNA)
DNA 1: GCTATCTAGTGCTCAGTACGCACTGACCGAGGAAACTTCTGGCAGGACCAGGTCATGAGATCGGAAGAGCACACGTCTGAACTCCAGTCA
DNA 2: TGACTGGAGTTCAGACGTGTGCTCTTCCGATCTCATGACCTGGTCCTGCCAGAAGTTTCCTCGGTCAGTGCGTACTGAGCACTAGATAGC
RNA: AAUUUCUACUCUUGUAGAUAGGAAACUUCUGGCAGGACC
With B5, the binding signal was -6.71 lnKA with dAsCas12a S542R, -4.92 lnKA in the assay with d-enCas12a and -1.45 lnKA with d-enCas12a-Ultra.

B6: ACGG (dsDNA)
DNA 1: GCTATCTAGTGCTCAGTACGCACTGACGGAGGAAACTTCTGGCAGGACCAGGTCATGAGATCGGAAGAGCACACGTCTGAACTCCAGTCA
DNA 2: TGACTGGAGTTCAGACGTGTGCTCTTCCGATCTCATGACCTGGTCCTGCCAGAAGTTTCCTCCGTCAGTGCGTACTGAGCACTAGATAGC
RNA: AAUUUCUACUCUUGUAGAUAGGAAACUUCUGGCAGGACC
As for B6, the binding signal was -8.37 lnKA with dAsCas12a S542R, -6.05 lnKA in the assay with d-enCas12a and -3.43 lnKA with d-enCas12a-Ultra.

B7: AGAT (dsDNA)
DNA 1: GCTATCTAGTGCTCAGTACGCACTGAGATAGGAAACTTCTGGCAGGACCAGGTCATGAGATCGGAAGAGCACACGTCTGAACTCCAGTCA
DNA 2: TGACTGGAGTTCAGACGTGTGCTCTTCCGATCTCATGACCTGGTCCTGCCAGAAGTTTCCTATCTCAGTGCGTACTGAGCACTAGATAGC
RNA: AAUUUCUACUCUUGUAGAUAGGAAACUUCUGGCAGGACC
Turning to B7, the binding signal in the assay with dAsCas12a S542R is -8.54 lnKA; with d-enCas12a, -5.75 lnKA; with d-enCas12a-Ultra, -3.47 lnKA.

B8: AGAG (dsDNA)
DNA 1: GCTATCTAGTGCTCAGTACGCACTGAGAGAGGAAACTTCTGGCAGGACCAGGTCATGAGATCGGAAGAGCACACGTCTGAACTCCAGTCA
DNA 2: TGACTGGAGTTCAGACGTGTGCTCTTCCGATCTCATGACCTGGTCCTGCCAGAAGTTTCCTCTCTCAGTGCGTACTGAGCACTAGATAGC
RNA: AAUUUCUACUCUUGUAGAUAGGAAACUUCUGGCAGGACC
As to B8, the figures for the binding signal with dAsCas12a S542R, with d-enCas12a and with d-enCas12a-Ultra were -8.48 lnKA, -5.79 lnKA and -3.32 lnKA, respectively.

B9: ACGT (dsDNA)
DNA 1: GCTATCTAGTGCTCAGTACGCACTGACGTAGGAAACTTCTGGCAGGACCAGGTCATGAGATCGGAAGAGCACACGTCTGAACTCCAGTCA
DNA 2: TGACTGGAGTTCAGACGTGTGCTCTTCCGATCTCATGACCTGGTCCTGCCAGAAGTTTCCTACGTCAGTGCGTACTGAGCACTAGATAGC
RNA: AAUUUCUACUCUUGUAGAUAGGAAACUUCUGGCAGGACC
Regarding B9, the binding signal was -8.74 lnKA with dAsCas12a S542R, -5.85 lnKA with d-enCas12a and -3.49 lnKA with d-enCas12a-Ultra.
